# Data from PubChem BioAssay (NCATS).
# Several values for one entry are separate records, joined by “and”; a condition that tells them apart may be missing. Identical values can stand only once. Results filed as inconclusive are left out. A number with no mark means an inactive call. Activity calls are given as the source filed them. The call rests on the fitted dose curve; in most records, active means well fitted curve in the direction sought with a large enough effect; inconclusive means small, poorly fitted or top-dose-only effect, or another doubt; inactive means no such curve, though single readings can be large; an effect the other way counts as inactive or inconclusive.
# What was measured:
# [1] = Viability qHTS for spleen associated tyrosine kinase inhibitor (SYKi) naive MV4-11 cells (AID 1963823); further: nearly all actives have a fitted effect of over 40% in size
# How it was run: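 SYKi-naive MV4-11 AML cells, 500 per well, were exposed to library compounds for 72 hr at 37 C, 5% CO2. Viability was then read by CellTiter-Glo luminescence after 10 min at room temperature.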
# [2] = Viability qHTS for spleen associated tyrosine kinase inhibitor (SYKi) drug resistant MV4-11 cells (AID 1963824); further: nearly all actives have a fitted effect of over 35% in size
# How it was run: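 SYK-inhibitor-resistant MV4-11 AML cells were seeded at 500 per well onto compound and cultured 72 hours (37 °C, 5% CO2). CellTiter-Glo was then added, and after 10 min at room temperature, luminescence gave viability.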
# [3] = Quantitative highthroughput screen to assess conditional lethalithy of NOMO1 cells grown in RPMI1640 with untreated serum (RPMI+s) (AID 1963876); further: nearly all actives have a fitted effect of over 35% in size;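 on Viability: 100% = DMSO wells and 0% = empty wells without cells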
# How it was run: (§1)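 Each medium arm—HPLM with 10% dialyzed FBS, or RPMI1640 with 5 mM glucose and 10% untreated or dialyzed FBS—was screened against an 11-point, 3-fold compound titration for 48 h at 37 °C, with CellTiter-Glo luminescence as endpoint.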
# [4] = Quantitative highthroughput screen to assess conditional lethalithy of NOMO1 cells grown in RPMI1640 with dialyzed fetal bovine serum (RPMI+ds) (AID 1963877); further: nearly all actives have a fitted effect of over 30% in size;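 on Viability: series mostly up to about 46 µM; 100% = DMSO control wells and 0% = empty wells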
# How it was run: as §1
# [5] = Quantitative highthroughput screen to assess conditional lethalithy of NOMO1 cells grown in Human Plasma-Like Medium with dialyzed fetal bovine serum (HPLM+ds) (AID 1963878); further: nearly all actives have a fitted effect of over 35% in size;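 on Viability: 100% = DMSO wells and 0% = empty wells on each plate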
# How it was run: as §1
# [6] = Quantitative highthroughput screen to assess conditional lethalithy of SEM cells grown in Human Plasma-Like Medium with dialyzed fetal bovine serum (HPLM+ds) (AID 1963882); further: nearly all actives have a fitted effect of over 35% in size; on Viability: series mostly up to about 46 µM
# How it was run: as §1
# [7] = Quantitative highthroughput screen to assess conditional lethalithy of SEM cells grown in RPMI1640 with unreated serum (RPMI+s) (AID 1963883); further: nearly all actives have a fitted effect of over 35% in size;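 on Viability: 100% = DMSO wells and 0% = empty wells without cells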
# How it was run: as §1
# [8] = Quantitative highthroughput screen to assess conditional lethalithy of SEM cells grown in RPMI1640 with dialyzed fetal bovine serum (RPMI+ds) (AID 1963884); further: nearly all actives have a fitted effect of over 35% in size;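 on Viability: series mostly up to about 46 µM; 100% = DMSO control wells and 0% = empty wells without cells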
# How it was run: as §1
# [9] = Cellular viability qHTS for adrenocortical cancer (ACC) cell line SW-13 (AID 1963989); details: SW-13 ACC cells viability, CellTiter-Glo, 48 h; activity (max response): stronger effect = lower value; further: nearly all actives have a fitted effect of over 65% in size;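 on activity (max response): cells grown in serum-free medium with ITS supplement; on the % scale 0 is the no-effect control and ±100 the full control effect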
# How it was run: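 Compound titrations (up to 46 uM final, in DMSO) were applied to SW-13 cells for 48 h at 37C/5% CO2. Reading used CellTiter-Glo after 20 min at room temperature; fitted curves yielded IC50 and efficacy.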
# [10] = Cellular viability qHTS for adrenocortical cancer (ACC) cell line NCI-H295R (AID 1963990); further: nearly all actives have a fitted effect of over 60% in size
# How it was run: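 Readout: CellTiter-Glo luminescence, 20 min RT. Exposure: 48 h, 37C/5% CO2. Cells: NCI-H295R, ITS-DMEM serum-free. Range: up to 46 uM. Analysis: 4PL fit, IC50 plus efficacy.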
# [11] = Quantitative highthroughput screen to assess conditional lethalithy of P12 Ichikawa cells grown in Human Plasma-Like Medium with dialyzed fetal bovine serum (HPLM+ds) (AID 1963879); details: Potency: viability; further: nearly all actives have a fitted effect of over 35% in size; on Viability: series mostly up to about 46 µM
# How it was run: as §1
# [12] = Quantitative highthroughput screen to assess conditional lethalithy of P12 Ichikawa cells grown in RPMI1640 with dialyzed fetal bovine serum (RPMI+ds) (AID 1963880); details: Potency: P12-Ichikawa viability; further: nearly all actives have a fitted effect of over 35% in size;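 on Viability: 100% = DMSO wells and 0% = empty wells on each plate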
# How it was run: as §1
# [13] = Quantitative highthroughput screen to assess conditional lethalithy of P12 Ichikawa cells grown in RPMI1640 with untreated serum (RPMI+s) (AID 1963881); details: Potency: viability; further: nearly all actives have a fitted effect of over 35% in size;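 on Viability: series mostly up to about 46 µM; 100% = DMSO wells and 0% = empty wells without cells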
# How it was run: as §1
# Potency means the concentration at half of the fitted maximal effect.
Compound,Potency [1],Potency [2],Potency [3],Potency [4],Potency [5],Potency [6],Potency [7],Potency [8],Potency [9],Potency [10],Potency [11],Potency [12],Potency [13],activity (max response) [9]
Nc1nc(Nc2ccc(S(N)(=O)=O)cc2)nn1C(=O)c1c(F)cccc1F,1.16 µM (active) and 1.86 µM (active),1.03 µM (active) and 1.48 µM (active),16.6 µM (active),16.6 µM (active),18.7 µM (active),8.33 µM (active),10.5 µM (active),9.35 µM (active),3.55 µM (active),15.8 µM (active),–,–,–,–
NCCCC(N)(C(=O)O)C(F)F (stereo unspecified),inactive,inactive,inactive,inactive,–,inactive,–,inactive,–,inactive,inactive,inactive,inactive,1.41% and -0.581%
CC(C)(C)Cn1c(N)nc2ccc(-c3[nH]c(C(C)(C)C)nc3-c3ccc(F)cc3)nc21,16.6 µM (active),461 nM (active) and 14.8 µM (active),inactive,inactive,–,inactive,–,–,25.1 µM (active),–,inactive,inactive,inactive,–
CCCCS(=N)(=O)CCC(N)C(=O)O (stereo unspecified),24.1 µM (active),17.1 µM (active),inactive,inactive,16.6 µM (active),–,–,inactive,–,inactive,–,–,–,9.43%
CNC(=O)c1nn(C)c2c1C(C)(C)Cc1cnc(Nc3ccc(N4CCN(C)CC4)cc3)nc1-2,51.7 nM (active) and 74.2 nM (active),82 nM (active) and 209 nM (active),16.6 µM (active),14.8 µM (active),8.33 µM (active),–,0.372 µM (active),0.418 µM (active),–,14.1 µM (active),–,–,–,–
CC(C)OC(=O)C1=CN(C(=O)c2ccc(F)c(F)c2)CC(C)(C)c2c1[nH]c1ccccc21,8.33 µM (active),13.2 µM (active),inactive,inactive,–,inactive,inactive,inactive,–,inactive,inactive,inactive,inactive,-5.24%
CNC(=O)c1ccc2cc(C3(O)CCn4cncc43)ccc2c1 (stereo unspecified),inactive,inactive,inactive,inactive,–,inactive,inactive,inactive,–,inactive,inactive,inactive,inactive,-3.07%
N#Cc1ccnc(Nc2cc(C3CCN(C4COC4)CC3)cc(N3CCC(F)(F)C3)n2)c1,1.16 µM (active) and 118 nM (active),2.06 µM (active) and 235 nM (active),13.2 µM (active),13.2 µM (active),14.8 µM (active),13.2 µM (active),13.2 µM (active),9.33 µM (active),15.8 µM (active),10 µM (active),–,–,–,–
CC(C)(OCc1nn(Cc2ccccc2)c2ccccc12)C(=O)O,inactive,inactive,inactive,inactive,–,inactive,inactive,inactive,–,inactive,inactive,inactive,inactive,3.54%
Cc1cc2c(s1)Nc1ccccc1N=C2N1CCN(C)CC1,20.6 µM (active),23.1 µM (active),inactive,inactive,–,–,inactive,inactive,–,inactive,inactive,inactive,inactive,-7.86%
CC1(C)CCC(c2ccc(Cl)cc2)=C(CN2CCN(c3ccc(C(=O)NS(=O)(=O)c4ccc(N[C@H](CCN5CCOCC5)CSc5ccccc5)c(S(=O)(=O)C(F)(F)F)c4)cc3)CC2)C1,116 nM (active) and 332 nM (active),32.6 nM (active) and 118 nM (active),0.662 µM (active),0.264 µM (active),–,0.0833 µM (active),0.0526 µM (active),0.0526 µM (active),–,inactive,0.118 µM (active),0.264 µM (active),0.166 µM (active),11.1%
O=C(O)CCNC(=O)c1ccc(N=Nc2ccc(O)c(C(=O)O)c2)cc1,inactive,inactive,inactive,inactive,–,inactive,inactive,inactive,–,–,inactive,inactive,inactive,4.01% and 3.9%
NC(=O)c1ccc2nc(-c3ccc(Oc4ccc(Cl)cc4)cc3)[nH]c2c1,5.17 µM (active),2.95 µM (active) and 8.2 µM (active),inactive,inactive,–,–,–,–,28.2 µM (active),25.1 µM (active),inactive,inactive,–,–
CC(c1cc2ccccc2s1)N(O)C(N)=O (stereo unspecified),inactive,inactive,inactive,inactive,–,–,–,inactive,–,inactive,inactive,inactive,inactive,–
O=C1Cc2cc(CCN3CCN(c4nsc5ccccc45)CC3)c(Cl)cc2N1,11.9 µM (active) and 9.2 µM (active),3.35 µM (active) and 4.11 µM (active),inactive,inactive,–,inactive,–,inactive,–,–,inactive,inactive,inactive,–
O=C(O)C1=CC(O)C(O)[C@H](O)C1 (stereo partly specified),inactive,inactive,inactive,inactive,inactive,inactive,inactive,inactive,–,inactive,–,–,–,-8.83%
Cc1ccc(C(=O)Nc2cccc(C(F)(F)F)c2)cc1-c1ccc2nc(NCCN3CCOCC3)ncc2c1,184 nM (active) and 372 nM (active),366 nM (active) and 742 nM (active),5.9 µM (active),4.69 µM (active),4.18 µM (active),–,4.18 µM (active),4.18 µM (active),14.1 µM (active),22.4 µM (active),–,–,–,–
COc1cccc2c1C(=O)c1c(O)c3c(c(O)c1C2=O)C[C@@](O)(C(=O)CO)C[C@@H]3O[C@H]1C[C@H](N)[C@H](OC2CCCCO2)[C@H](C)O1 (stereo partly specified),105 nM (active) and 74.2 nM (active),118 nM (active) and 59 nM (active),inactive,inactive,–,–,–,inactive,3.16 µM (active) and 5.01 µM (active),–,inactive,inactive,inactive,–
CN1C2CCC1CC(OC(=O)C(CO)c1ccccc1)C2 (stereo unspecified),inactive,inactive,inactive,inactive,inactive,inactive,inactive,inactive,–,inactive,–,–,–,-20.1%
CCCc1nn(C)c2c(=O)[nH]c(-c3cc(S(=O)(=O)N4CCN(C)CC4)ccc3OCC)nc12,inactive,18.6 µM (active),inactive,inactive,inactive,–,–,–,–,inactive,–,–,–,1.97% and 1.26%
Cc1ccccc1-n1c(Cn2nc(-c3cccc(O)c3)c3c(N)ncnc32)nc2cccc(C)c2c1=O,6.61 µM (active),11.6 µM (active),1.18 µM (active),2.35 µM (active),1.66 µM (active),inactive,inactive,inactive,–,–,–,–,–,-11.8%
CO[C@@H]1C(N(C)C(=O)c2ccccc2)C[C@H]2O[C@]1(C)n1c3ccccc3c3c4c(c5c6ccccc6n2c5c31)C(=O)NC4=O (stereo partly specified),0.148 µM (active),0.332 µM (active),14.8 µM (active),14.8 µM (active),9.35 µM (active),4.69 µM (active),1.87 µM (active),3.72 µM (active),–,–,–,–,–,–
CNC(=O)c1ccc2c(C(=Nc3cccc(CN(C)C)c3)c3ccccc3)c(O)[nH]c2c1,2.95 µM (active),5.8 µM (active) and 3.72 µM (active),20.9 µM (active),18.7 µM (active),16.6 µM (active),1.87 µM (active),–,1.32 µM (active),–,–,–,–,–,–
CCOC(=O)[C@H](CCc1ccccc1)N[C@H]1CS[C@H](c2cccs2)CN(CC(=O)O)C1=O,7.42 µM (active),13.3 µM (active) and 5.9 µM (active),10.5 µM (active),13.2 µM (active),–,inactive,–,inactive,–,inactive,8.33 µM (active),14.8 µM (active),9.35 µM (active),6.33% and 0.504%
CCN1CCN(c2ccc(Nc3cc(N(C)C(=O)Nc4c(Cl)c(OC)cc(OC)c4Cl)ncn3)cc2)CC1,2.63 µM (active),1.86 µM (active),5.26 µM (active),7.43 µM (active),3.32 µM (active),4.18 µM (active),2.09 µM (active),2.64 µM (active),–,inactive,–,–,–,–
CN1c2ccccc2C(=O)N2CCc3c([nH]c4ccccc34)C21 (stereo unspecified),1.64 µM (active),1.16 µM (active),inactive,inactive,–,inactive,–,inactive,2.24 µM (active),1.78 µM (active),inactive,inactive,inactive,–
CCc1c(O)cc(O)c(C(=O)c2ccc(OCCN3CCOCC3)c(OC)c2)c1CC(=O)N(CCOC)CCOC,0.132 µM (active),0.235 µM (active),2.96 µM (active),3.32 µM (active),2.35 µM (active),–,2.96 µM (active),2.64 µM (active),–,inactive,–,–,–,-6.69%
COC(=O)Nc1ccc(-c2nc(N3CCOCC3)c3cnn(C4CCN(Cc5cccnc5)CC4)c3n2)cc1,0.517 µM (active),0.58 µM (active),4.69 µM (active),1.87 µM (active),–,0.662 µM (active),0.296 µM (active),0.372 µM (active),12.6 µM (active),5.01 µM (active),5.9 µM (active),1.48 µM (active),0.469 µM (active),–
Cc1cc([C@@H](C)Nc2ccccc2C(=O)O)c2nc(N3CCOCC3)cc(=O)n2c1,5.01 µM (active) and 5.25 µM (active),7.08 µM (active) and 5.25 µM (active),13.6 µM (active),12.1 µM (active),8.55 µM (active),13.6 µM (active),10.8 µM (active),9.59 µM (active),–,–,–,–,–,–
